Data on 16 compounds can be found in PubChem BioAssay (NCI).

Each structure is given as a SMILES string. Compounds without any hit were thinned out: in the full panel of roughly 83,000, 20% have a hit.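 Negative percent growth values reflect cell death: -40 means 40% of the cells present at the start died, and -100 means all died.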 Unmarked numbers belong to inactive results. Active and inactive are the calls of the source. How the source made its calls: active means growth percent below 10; inactive means the rest.

Common to all, as to assay: NCI-60 one-dose screen, 48 h (100 = growth as untreated, 0 = no growth, -100 = all killed)
Holding throughout (conditions): 10 µM unless noted

The subject of assay [1] is SK-MEL-2 melanoma.
The subject of assay [2] is SN12C renal.
For assay [3], the system named is UO-31 renal.
Assay [4] has as its system TK-10 renal.
Assay [5] concerns ACHN renal.
The subject of assay [6] is CAKI-1 renal.
Assay [7] concerns A498 renal.
In assay [8] the test system is MOLT-4 leukemia.
The test system of assay [9] is SR leukemia.
In assay [10] the test system is RPMI-8226 leukemia.
Assay [11] has as its system OVCAR-8 ovarian.
In assay [12] the test system is OVCAR-5 ovarian.
The subject of assay [13] is OVCAR-4 ovarian.
Assay [14] relates to SK-OV-3 ovarian.
The test system of assay [15] is IGROV1 ovarian.
Assay [16] relates to OVCAR-3 ovarian.
The test system of assay [17] is HS 578T breast.
Assay [18] has as its system NCI/ADR-RES ovarian.
Assay [19] concerns CCRF-CEM leukemia.

On to `CCCCCCCCCCCCCCCCCCSC(=N)N`, for which the growth is 97.6% in [1]; 65.6% in assay [2]; 43.2% in [3]; 65.5% in [4]; 69.9% in assay [5]; 79.4% in assay [6]. Besides, the growth in [7] is 84.7%; in assay [8], 26.2%; in assay [9] it was -13.5% (active); in [10], 61.7%; in assay [11] it was 86.9%; in assay [12], 83.2%. The growth in assay [13] was 76.1%; in [14] it was 83.3%; in assay [15], 70.5%; in assay [16] it was 89.5%; in assay [17] it was 100%; in assay [18], 81%.
For the compound `COC(CCCl)c1ccc(Cl)cc1` (centres undefined), the growth was 83.5% in assay [1]; 106% in assay [2]; 84.5% in assay [3]; 86.3% in [4]; 88.9% in assay [5]; 101% in assay [6]. For the same compound, the growth in [7] is 109%; in assay [8] it was 95%; in [9], 90.2%; in [10], 100%; in assay [11], 96.9%; in [12], 96.2%. In addition, the growth was 108% in [13]; 106% in [14]; 100% in [15]; 109% in assay [16]; 98.6% in [18].
On to `O=C(Nc1ccccc1)c1ccco1`, for which the growth was 99.1% in assay [1]; 109% in [2]; 86.1% in assay [3]; 98.9% in assay [4]; 107% in [5]; 95.9% in assay [6]. In addition, the growth was 107% in assay [19]; 100% in [9]; 105% in assay [10]; 101% in [11]; 110% in assay [12]; 100% in assay [13]. For the same compound, the growth is 103% in assay [14]; 105% in assay [15]; 114% in [16]; 103% in [17]; 107% in assay [18].
As to `Cc1cccc2ccccc12`, the growth in assay [1] is 106%; in assay [2] it was 100%; in assay [3], 86.8%; in assay [4], 103%; in [5], 99.7%; in assay [6], 91.6%. For the same compound, the growth in assay [19] is 102%; in assay [10], 101%; in [11] it was 100%; in [12] it was 104%; in [13], 108%; in assay [14] it was 103%. Also, the growth was 112% in assay [15], 110% in assay [16], 107% in assay [17] and 99.6% in assay [18].
Consider `Cc1cc(Cc2ccccc2)c(O)c(Cc2ccccc2)c1`, for which the growth in assay [1] is 111%; in assay [2], 79.7%; in [3] it was 64.6%; in assay [4], 98.8%; in [5], 92.9%; in assay [6] it was 80.5%. Also, the growth in assay [7] is 98.6%; in assay [19] it was 98.2%; in assay [8], 64.6%; in [9], 91.3%; in assay [10] it was 103%; in [11] it was 91.1%. For the same compound, the growth in assay [12] is 88.2%; in [15], 90.2%; in [16], 101%; in assay [17] it was 106%; in assay [18], 82.6%.
Regarding `Cc1ccc(O)c(N)c1`, the growth is 112% in [1]; 107% in assay [2]; 87.9% in assay [3]; 127% in [4]; 97% in [5]; 215% in assay [6]. Moreover, the growth is 127% in assay [7]; 78.7% in [19]; 123% in assay [8]; 113% in [9]; 55.7% in assay [10]; 104% in [11]. For the same compound, the growth in assay [12] was 115%; in assay [13], 111%; in [16], 118%; in assay [17], 106%; in assay [18] it was 107%.
Regarding `CC(=O)OC/C(C)=C\CC(C)COC(C)=O` (centres undefined), the growth in assay [1] was 113%; in assay [2], 99.6%; in [3], 87.7%; in assay [4], 112%; in assay [5] it was 96.9%; in assay [7], 95.7%. Besides, the growth is 96.9% in assay [19]; 111% in [8]; 83% in assay [9]; 94.2% in assay [10]; 99.8% in assay [11]; 111% in [12]. Besides, the growth in [13] is 105%; in [14], 101%; in [15], 106%; in assay [16], 112%; in assay [17], 100%; in [18], 104%.
Consider `CCOC(=O)CNC`, for which the growth in [1] was 117%; in [2], 96.4%; in assay [3], 107%; in assay [4], 126%; in [5], 91.1%; in assay [6], 94.6%. In addition, the growth in [7] was 83.1%; in [19], 92.3%; in assay [9], 93.2%; in assay [10], 99.7%; in assay [11], 91.3%; in [12] it was 97.2%. The growth in [13] is 96.5%; in [16], 111%; in assay [17], 121%; in assay [18], 100%.
`CC(=O)c1cccc(NS(=O)(=O)c2ccc(C)cc2)c1`: the growth in assay [1] is 77.9%; in assay [2] it was 89.1%; in [3], 77%; in [4] it was 90.3%; in [5], 106%; in assay [6], 81.6%. The growth in assay [19] was 84%; in assay [8], 73.9%; in assay [9], 36.6%; in [10] it was 86.6%; in assay [11], 90.1%; in assay [12] it was 92.8%. The growth was 79% in assay [13]; 101% in assay [14]; 62.8% in assay [15]; 70.9% in [16]; 86.9% in assay [17]; 50.5% in [18].
Consider `CN(C(=S)S(=O)(=O)C12CC3CC(CC(C3)C1)C2)c1ccccc1`, for which the growth in assay [1] is 69.2%; in assay [2], 90.4%; in assay [3] it was 71.5%; in assay [4] it was 107%; in [5], 93.9%; in assay [6], 81.8%. The growth was 98.6% in assay [7]; 15.9% in assay [19]; 11.9% in [8]; 83.9% in [10]; 98.6% in [11]; 89.6% in assay [12]. Besides, the growth was 104% in assay [13]; 99.9% in [14]; 8.02% (active) in assay [15]; 73.7% in assay [16]; 85% in assay [17]; 102% in [18].
For the compound `CCN(C(=O)Nc1ccccc1Cl)c1ccccc1`, the growth is 114% in assay [1]; 113% in assay [2]; 91.4% in assay [3]; 121% in assay [4]; 96.2% in assay [5]; 96.2% in [6]. Further, the growth in [7] is 102%; in [19] it was 110%; in assay [9], 81.4%; in assay [10], 107%; in [11], 101%; in assay [12], 97.1%. For the same compound, the growth was 113% in [14]; 103% in assay [15]; 116% in assay [16]; 102% in [17]; 107% in [18].
With `COC1OC(CO)C(OC)C(O)C1O` (centres undefined), the growth in assay [1] was 111%; in [2] it was 104%; in assay [3], 92.5%; in assay [4], 110%; in [5], 104%; in assay [6] it was 105%. The growth was 92.7% in [7]; 102% in assay [19]; 98.6% in assay [8]; 93.8% in assay [9]; 101% in assay [10]; 105% in assay [11]. For the same compound, the growth in [13] is 98.5%; in assay [14] it was 105%; in [15], 102%; in [16], 112%; in [17], 112%; in assay [18], 93.5%.
For `O=S1(=O)c2ccccc2Oc2ccccc21`, the growth in assay [1] was 100%; in [2] it was 96.8%; in [3] it was 93.9%; in assay [4], 101%; in assay [5], 99.7%; in assay [7], 99.7%. Besides, the growth in assay [19] is 127%; in assay [8], 111%; in [9], 101%; in assay [10] it was 110%; in assay [11], 99.6%; in assay [12], 96.3%. Moreover, the growth in assay [13] is 100%; in assay [14] it was 104%; in assay [15], 105%; in [16] it was 114%; in [17] it was 106%; in assay [18], 108%.
Turning to `Cc1ccccc1NC(=O)Oc1ccc(Cl)cc1C(=O)c1ccccc1`, the growth in [1] is 92.6%; in assay [2] it was 88.2%; in assay [3], 49.1%; in assay [4], 113%; in assay [5], 88.1%; in assay [7], 107%. For the same compound, the growth in assay [19] is 96.5%; in [8] it was 86.3%; in [9], 94.2%; in assay [10], 85.6%; in assay [11] it was 91.4%; in [12], 105%. Also, the growth in assay [13] was 102%; in [14] it was 95.4%; in assay [15], 101%; in assay [16], 95.3%; in [17], 84.3%; in assay [18], 97%.
On to `CCCCNc1ccc(-c2ccc(NCCCC)cc2)cc1`, for which the growth in assay [1] is 101%; in assay [2], 81.4%; in assay [3] it was 58.8%; in assay [4], 92%; in [5] it was 71.1%; in [7], 59.7%. Besides, the growth was 51.9% in assay [19]; 68.8% in assay [8]; 44.1% in assay [9]; 61.8% in assay [10]; 82.1% in [11]; 90.3% in assay [12]. Further, the growth in assay [13] was 63.5%; in assay [14], 94.5%; in assay [15], 78%; in assay [16], 67.8%; in [17], 84.2%; in assay [18] it was 79.3%.
On to `OC(CBr)CCBr` (centres undefined), for which the growth in assay [1] is 124%; in assay [2], 96.8%; in assay [3] it was 103%; in assay [4] it was 131%; in [5] it was 100%; in assay [6], 92.4%. Moreover, the growth was 97.5% in assay [7]; 88.2% in assay [19]; 78.3% in assay [9]; 98.8% in assay [10]; 99.8% in assay [11]; 106% in assay [12]. For the same compound, the growth in assay [13] was 93.5%; in assay [14], 101%; in [15], 89.5%; in [16] it was 112%; in assay [17], 103%; in assay [18] it was 106%.
